From PubChem BioAssay AID1851 (National Center for Advancing Translational Sciences (NCATS), 2009)
Hit rate of the full screen: of about 16,000 compounds, about 2,600 (16%) were called active. Roughly 20% stayed inconclusive and do not appear here. The call rests on the fitted dose curve; in most records, active means well fitted curve in the direction sought with a large enough effect; inconclusive means small, poorly fitted or top-dose-only effect, or effect the other way; inactive means no such curve, though single readings can be large or run the other way. Not all results are given here.

The compounds below were run against Cytochrome P450 2D6 (Homo sapiens) (UniProt P10635) (assay: Cytochrome panel assay with activity outcomes). Settings: recombinant CYP, pro-luciferin dealkylation, luminescence, p450-cyp2d6; series mostly up to 57.1 µM.
On the % scale 0 is the no-effect control and ±100 the full control effect.

Cytochrome P450 2D6 (Homo sapiens), sequence (P10635 whole entry, looked up): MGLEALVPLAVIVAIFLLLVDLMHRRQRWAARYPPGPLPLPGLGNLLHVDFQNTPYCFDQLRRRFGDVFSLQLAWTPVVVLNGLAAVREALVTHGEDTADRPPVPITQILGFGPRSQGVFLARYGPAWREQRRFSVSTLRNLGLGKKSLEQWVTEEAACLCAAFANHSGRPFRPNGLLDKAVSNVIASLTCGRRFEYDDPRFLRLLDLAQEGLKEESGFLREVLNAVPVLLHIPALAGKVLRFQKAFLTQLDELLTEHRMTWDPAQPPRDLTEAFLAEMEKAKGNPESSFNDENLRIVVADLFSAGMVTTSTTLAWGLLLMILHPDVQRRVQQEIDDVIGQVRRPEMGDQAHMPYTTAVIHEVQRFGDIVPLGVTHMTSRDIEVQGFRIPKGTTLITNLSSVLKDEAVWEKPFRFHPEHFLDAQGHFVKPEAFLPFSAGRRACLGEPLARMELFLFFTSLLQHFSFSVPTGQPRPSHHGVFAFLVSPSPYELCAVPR

| Structure (SMILES) | AC50 | activity, negative = inhibition |
| --- | --- | --- |
| Cc1ccc(NC(=O)CCN2C(=O)c3ccncc3C2=O)cc1 | inactive | – |
| Cc1ccc(/C(O)=C2/C(=O)C(=O)N(CCCn3ccnc3)C2c2ccccn2)cc1 (configuration not stated) | inactive | – |
| CCN[C@@H]1C[C@H](C)S(=O)(=O)c2sc(S(N)(=O)=O)cc21 | inactive | – |
| COc1cc(NC(=O)Cc2c(C(=O)O)[nH]c3ccccc23)cc(OC)c1OC | inactive | – |
| OCCN(C=NC1=NN(c2cccc(C(F)(F)F)c2)CC1)CCO | inactive | – |
| O=C(Nc1ccccc1)N1CC2(CCN(C(=O)c3cnccn3)CC2)C1 | inactive | – |
| CN(C)c1ncc2nc(-c3cc(F)cc(F)c3)c(=O)n(CCC#N)c2n1 | inactive | – |
| O=C1N=C2SCCN2/C1=C\c1c(Cl)cccc1Cl | inactive | – |
| CCOC(=O)N1CCN(C(=O)c2cc(-c3ccc(F)cc3)[nH]c2C)CC1 | inactive | – |
| O=C(O)c1ccccc1-c1ccc(/C=c2\sc3nc4cc(Br)cnc4n3c2=O)o1 | inactive | – |
| NC(=S)Nc1cccc2cccnc12 | inactive | – |
| CN(C)C(=O)c1ccc(-c2ccc3ncnc(N(C)C)c3c2)cc1 | inactive | – |
| O=C1CC[C@H](N2C(=O)c3ccccc3C2=O)C(=O)N1 | inactive | – |
| CSCCC(NC=C1C(=O)OC(C)(C)OC1=O)C(=O)O (configuration not stated) | inactive | – |
| O=C(CSc1nc2ccc([N+](=O)[O-])cc2s1)c1ccc2ccccc2c1 | – | -13.4% [at 11.4 µM] (inactive) |
| Cc1nc2cnc(Oc3ccccc3)nc2n(C)c1=O | inactive | – |
| Cc1c(Cl)cccc1NC(=O)CN1CCC(C(O)(c2ccccc2)c2ccccc2)CC1 | 0.224 µM (active) | – |
| Cn1c(=O)cc(OCC(=O)NCc2cccnc2)c2ccccc21 | inactive | – |
| Cc1ccccc1C(=O)NN(C)c1nc2ccccc2nc1C(F)(F)F | inactive | – |
| N[C@H](C(=O)N[C@@H]1C(=O)N2C(C(=O)O)=C(Cl)CS[C@@H]12)c1ccccc1 | inactive | – |
| N#CC1=C(N)OC2=C(CC/C2=C\c2ccccc2)C1c1ccccc1 (configuration not stated) | inactive | – |

| Structure (SMILES) | AC50 | activity, negative = inhibition |
| --- | --- | --- |
| Cc1cccc(C2NC(=O)c3c(sc(C)c3C)N2)c1O (configuration not stated) | inactive | – |
| CCOc1ccccc1-n1nnnc1SCC(=O)Nc1cc(C)on1 | inactive | – |
| CCN(CC)S(=O)(=O)N1CCC(C(=O)NC2CCCC2)CC1 | inactive | – |
| Cc1ccc(C)c(N/C(N)=N/c2nc(C)cc(C)n2)c1 | 0.794 µM (active) | – |
| CCOC(=O)c1c2c(n3ccccc13)C(=O)c1ccccc1C2=O | – | 5.34% [at 11.4 µM] (inactive) |
| C/C(C[n+]1ccccc1)=N\N=C(N)N | – | 6.81% [at 11.4 µM] (inactive) |
| COc1cccc(Cn2c(=O)c(-c3cccs3)nc3cnc(N4CCN(C)CC4)nc32)c1 | inactive | – |
| O=C(N/N=C1\CCCc2ccccc21)c1ccc([N+](=O)[O-])cc1Cl | inactive | – |
| CC(C)(C(=O)c1cccnc1)c1cccnc1 | inactive | – |
| Cc1ccccc1OCC(O)Cn1c(NCc2ccccc2)nc2c1c(=O)[nH]c(=O)n2C (configuration not stated) | inactive | – |
| Nc1ncnc2c1nc(-c1ccccc1)n2[C@H]1O[C@@H](CO)[C@@H](O)[C@H]1O | – | 11.6% [at 11.4 µM] (inactive) |
| OCCN=c1cc(-c2ccccc2)oc2ccc(Cl)cc12 | 6.31 µM (active) | – |
| CN(C)S(=O)(=O)c1cccc(NC(=O)COC(=O)c2ccc(Br)o2)c1 | inactive | – |
| Cc1c(-c2ccc(F)cc2)nc(N)c(C#N)c1-c1cccs1 | inactive | – |
| C[C@]1(O)CC[C@H]2[C@H]3CC=C4N5CCN=C5CC[C@@]4(C)[C@H]3CC[C@@]21C | – | -4.3% [at 11.4 µM] (inactive) |
| CCN1C(=O)/C(=C/C=C2/SCCN2C)SC1=S | inactive | – |
| COc1ncc2ncc(=O)n(Cc3ccc(F)cc3)c2n1 | inactive | – |
| Cc1nc(SCC(=O)Nc2ccc3c(c2)OCCO3)c2oc3ccccc3c2n1 | inactive | – |
| O=C(CS(=O)c1cccc(Cl)c1)Nc1ccccc1Cl (configuration not stated) | inactive | – |
| Cn1c([N+](=O)[O-])cnc1COC(N)=O | inactive | – |
| CCOC(=O)Cc1cc(=O)n2[nH]c(C)c(-c3ccccc3)c2n1 | inactive | – |

| Structure (SMILES) | AC50 | activity, negative = inhibition |
| --- | --- | --- |
| CN(Cc1ccco1)c1cc(-c2ccccc2Cl)ncn1 | inactive | – |
| COc1ccc(Nc2ncnc3sc(-c4ccccc4)cc23)cc1 | 28.2 µM (active) | – |
| CC(C)C(=O)C(C)(C)CCc1ccccn1 | – | 8.85% [at 11.4 µM] (inactive) |
| CCc1c(C)nc(N)n2c(SCC(=O)Nc3ccccc3)nnc12 | 1.41 µM (active) | – |
| CC(=O)OC[C@@H]1O[C@@H](O/N=C2/C[C@@H](O)[C@@H](O)[C@@H]3[C@@H]4C(=O)N(Cc5ccccc5)C(=O)[C@H]4CC[C@@H]23)[C@H](OC(C)=O)[C@H](OC(C)=O)[C@@H]1OC(C)=O | 3.98 µM (active) | – |
| CCc1nc2c(c(SC)nn2-c2ccccc2)c(N)c1C(=O)OC | inactive | – |
| Cc1nn(Cc2c(Cl)cccc2Cl)c(C)c1NC(=O)c1cnn2c(C(F)F)cc(-c3ccccc3)nc12 | inactive | – |
| CS(=O)(=O)Nc1ccc([N+](=O)[O-])cc1Oc1ccccc1 | inactive | – |
| Cc1c(C(=O)O)oc2ccc(S(=O)(=O)NCc3ccc4c(c3)OCO4)cc12 | 15.8 µM (active) | – |
| CC1=C/C(=N/O)C([C@H]2C=C(C)CC(C)(C)[C@@H]2O)C(C)(C)C1 (some centres not stated) | – | -8.52% [at 11.4 µM] (inactive) |
| Cc1cccc(C(=O)N2CCN(c3ccc([N+](=O)[O-])c(NCc4ccco4)c3)CC2)c1 | inactive | – |
| Cc1c(Cl)cccc1Nc1ccccc1C(=O)O | – | -2.06% [at 25.6 µM] (inactive) |
| O=C(Nc1cccnc1)c1ccc(COc2cc(Cl)ccc2Cl)o1 | 15.8 µM (active) | – |
| COCCN(CCOC)S(=O)(=O)c1ccc(C(=O)Nc2nc(C)c(C(C)=O)s2)cc1 | inactive | – |
| S=c1[nH]nc(-c2ccncc2)n1CC1CCCO1 (configuration not stated) | inactive | – |
| CNC(=S)N1N=C(c2ccc(OC)cc2)CC1c1ccc(N(C)C)cc1 (configuration not stated) | inactive | – |
| O=C(O)c1ccc(C(=O)c2ccccc2C(=O)O)cc1C(=O)O | – | 8.1% [at 11.4 µM] (inactive) |
| CCOC(=O)N1CCN(Cc2nc3c(c(=O)[nH]c(=O)n3C)n2Cc2ccccc2C)CC1 | 12.6 µM (active) | – |
| CC(C)=CC(=O)OCC(=O)Nc1ncc(Cl)c(C)c1Cl | inactive | – |
| CCCCC1(C)Nc2ccccc2-c2nc3ccccc3n21 (configuration not stated) | 20 µM (active) | – |
